Screening results deposited in PubChem by National Center for Advancing Translational Sciences (NCATS).
Hits are enriched below; roughly 2.3% of the tested compounds scored in any of these assays.
FUS suppressor: suppressors of FUS proteinopathy in yeast; S. cerevisiae FUS-expressing, growth rescue, OD600, 24 h; Potency, µM (titrated, usually from 76.6 µM), hits mostly activators; 0.24% of 390,000 active; AID 1347120; note: nearly all actives have a fitted effect of over 55% in size
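Quantitative HTS measuring growth restoration of FUS-toxic yeast. Galactose-induced cells (OD 0.005) were exposed 24hr at 30C to compounds at several concentrations, then absorbance at 600 nm was recorded.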
Abeta rescue: compounds reversing amyloid beta toxicity in yeast. yeast expressing A-beta42, growth rescue, OD600, 48 h; response scale: 0% DMSO, 100% iron-clioquinol control. Potency, µM (top dose mostly 46.1 µM), most hits filed as activators. 0.063% of 410,000 active; note: nearly all actives have a fitted effect of over 55% in size
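Yeast growth medium received pinned compounds, then yeast cells expressing toxic A-beta were added; plates incubated at 30 C for 48 hr. Growth read as absorbance at 600 nm, normalized to DMSO and equimolar FeCl3 plus clioquinol controls.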
Chronic BCR inh: chronic active BCR signaling inhibition. ABC-DLBCL IkBa-CBG/CBR reporter, luminescence ratio, 4 h. Potency, µM (series often up to 46.1 µM), hits mostly inhibitors. 0.05% of 340,000 active; active = well fitted inhibition curve with a large enough effect in the signal ratio, with a control signal flat, not every such curve was filed as active; inconclusive = small, poorly fitted or top-dose-only effect, or effect the other way, or a change in a side signal; the % refers to the signal ratio
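Doxycycline induced both beetle luciferases in TMD8 lymphoma cells; IKK-driven degradation limits the IkappaBalpha-fused green signal, while red luminescence normalises for cell number and nonspecific effects. Compounds tested up to 46 uM, 4 hrs.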
TDP-43 yeast inh: inhibitors of TDP-43 toxicity in yeast; TDP-43 expressing yeast growth rescue, BacTiter-Glo, 24 h; Potency, µM (titrated, usually from 46.1 µM), hits mostly activators; 1.8% of 410,000 active; note: nearly all actives have a fitted effect of over 50% in size
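Cell-based yeast growth screen: TDP-43 expression induced in galactose, inoculum OD600=0.02 after raffinose pregrowth to mid-log. Read-out BacTiter-Glo luminescence at 24 hr, 30 deg C; inhibition of toxicity seen as signal increase.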
aSyn rescue: rescues yeast growth from alpha-synuclein toxicity; 0.14% of 370,000 active; Potency, µM (series often up to 46.1 µM), hits mostly activators; Yeast expressing alpha-synuclein, growth rescue, BacTiter-Glo, 24 h; note: nearly all actives have a fitted effect of over 65% in size
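Screening used galactose-induced yeast with toxic alpha-synuclein levels, exposed to compound for 24 hr at 30 deg C. Cell growth, read with BacTiter-Glo luminescence, gave the measured signal.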
uPA surface inh: cell surface uPA generation inhibition | Potency, µM (doses to about 38.3 µM), hits mostly inhibitors | 0.31% of 330,000 active | cell surface uPA generation assay, qHTS; active = well fitted inhibition curve with a large enough effect; inconclusive = small, poorly fitted or top-dose-only effect; inactive = no such curve, though single readings can be large or run the other way; tested in mouse RAW 264.7 cells; note: nearly all actives have a fitted effect of over 55% in size
Large screens that a line does not name were inactive. Unless noted, calls come from the whole dose curve; as a rule, active = well fitted curve in the direction sought with a large enough effect; inconclusive = small, poorly fitted or top-dose-only effect, or another doubt; inactive = no such curve, though single readings can be large; an effect the other way counts as inactive or inconclusive.

O=C(Oc1cccc2cccnc12)c1ccco1	Chronic BCR inh 23.1µM
CN1C(=O)C2(CCCCC2)C1c1ccccc1 (stereo unspecified)	none
C[C@H]1CN([C@@H](C)CO)C(=O)CCCn2cc(nn2)CO[C@@H]1CN(C)S(=O)(=O)c1ccc2ccccc2c1	aSyn rescue 3.55µM (no result: Chronic BCR inh, uPA surface inh)
COCCn1c(=S)[nH]c2sc3c(c2c1=O)CCCC3	Abeta rescue inconclusive, Chronic BCR inh inconclusive, TDP-43 yeast inh inconclusive
CC1(C)Cc2c(C#N)c(NCCCO)nc(-c3ccccc3)c2CO1	TDP-43 yeast inh 13µM
Cc1ccc(C(=O)OCc2nnc(-c3ccccc3)o2)o1	Chronic BCR inh inconclusive, TDP-43 yeast inh 17.8µM
CCCSc1nnc(Cc2cc(=O)[nH]c(=O)[nH]2)n1-c1cc(C)ccc1C	none
Cc1ccc(CC2(C)C(=O)Nc3c(Cl)cccc32)cc1 (stereo unspecified)	aSyn rescue 6.3µM (no result: Chronic BCR inh, uPA surface inh)
O=C(O)c1ccc(Cn2cnc3scc(-c4ccccc4)c3c2=O)cc1	TDP-43 yeast inh inconclusive
Clc1ccc(OCc2nnc(-c3ccccc3Br)o2)cc1	none
CCN1CCCC1CN(Cc1cc2cc(C)ccc2[nH]c1=O)C(=O)Nc1ccccc1OC (stereo unspecified)	FUS suppressor 22.4µM
CC(=O)Nc1ccc(C(=O)N/C(=C/c2ccccc2)C(=O)N2CCCCC2)cc1	none
O=C(Cc1csc2ccccc12)NCc1ccc(F)cc1	TDP-43 yeast inh 12.6µM (no result: Chronic BCR inh, aSyn rescue, uPA surface inh)
Cc1cccc(NC(=S)N2CCC(c3nc4ccccc4o3)CC2)c1	FUS suppressor inconclusive, Abeta rescue 16µM
Oc1ccc(/C=N/n2cc(-c3ccccc3)[nH]c2=S)cc1	Abeta rescue inconclusive
Cc1ccc(-c2onc(C)c2C)cc1S(=O)(=O)N1CCCCC1	TDP-43 yeast inh 22µM (no result: Chronic BCR inh, aSyn rescue, uPA surface inh)
CC(C)[C@H](N)C(=O)N1CCC[C@@H]1C(=O)N1CCC2CCN(S(=O)(=O)c3ccccc3)CC21 (stereo partly specified)	none (no result: Abeta rescue, Chronic BCR inh, TDP-43 yeast inh, aSyn rescue, uPA surface inh)
O=C(Nc1nc2c(s1)CCCC2)c1ccc(Br)o1	Chronic BCR inh inconclusive
CCc1ccc(CN2CCCC(CNC(=O)c3cc(OC)cc(OC)c3)C2)cc1 (stereo unspecified)	none
O=C(N/N=C\C=C\c1ccco1)c1cc(-c2ccc3ccccc3c2)n[nH]1	FUS suppressor inconclusive, Chronic BCR inh inconclusive, aSyn rescue 17.8µM
Cc1cccc(C(=O)O/N=C(\c2ccccc2)c2cccnc2)c1	TDP-43 yeast inh 13µM
Cc1ccccc1S(=O)(=O)NC(=O)C1(C)CCN1C(=O)C1(c2ccc(Cl)cc2)CCC1 (stereo unspecified)	FUS suppressor inconclusive, TDP-43 yeast inh 25µM (no result: Chronic BCR inh, uPA surface inh)
CC(=O)OC(c1nc2ccccc2c(=O)n1C1CC2(OC1=O)c1ccccc1N1C(=O)C(C)(C)N(O)C12)C(C)C (stereo unspecified)	FUS suppressor inconclusive
Fc1ccc(NC(=S)NN=Cc2ccccc2Cl)cc1	Abeta rescue inconclusive (no result: Chronic BCR inh)
O=C(NCc1ccccn1)c1cc(-c2ccccc2Cl)nc2ccccc12	TDP-43 yeast inh 20µM (no result: FUS suppressor)
c1ccc2sc(NCC3CCCO3)nc2c1 (stereo unspecified)	none
O=C(COC(=O)c1ccc(S(=O)(=O)N2CCCC2)cc1)Nc1cccc(F)c1	none
O=C(O)c1ccc(CSc2nc3ccccc3o2)cc1	Chronic BCR inh inconclusive, TDP-43 yeast inh 13µM
CCc1ccc2nc(N3CCN(C(=O)c4ccccc4)CC3)sc2c1	TDP-43 yeast inh 11.2µM (no result: aSyn rescue, uPA surface inh)
COc1cc(/C=N/NC(=O)C(=O)NCc2ccco2)cc(Cl)c1O	none
COc1ccc(-c2noc(CNC(=O)c3ccc(OC)cc3OC)n2)cc1	none (no result: Chronic BCR inh, aSyn rescue, uPA surface inh)
Cc1ccccc1OCc1nc2ccccc2[nH]1	Chronic BCR inh inconclusive
Cn1ccc2c(-c3cncc4ccccc34)cc3c(c21)C1CCC3C1 (stereo unspecified)	TDP-43 yeast inh 28.2µM (no result: Chronic BCR inh, uPA surface inh)
CCn1ccnc1CNC(=O)c1ccc(OC2CCN(C(=O)COC)CC2)cc1	none
COc1ccc(CN2C(=O)[C@H]3Cc4c([nH]c5ccccc45)C(C)(C)N3C2=O)cc1	FUS suppressor inconclusive, Abeta rescue inconclusive (no result: Chronic BCR inh, TDP-43 yeast inh, aSyn rescue)
